{"source": "PubChem BioAssay (Tox21)", "note": "Records with an inconclusive call do not appear. The source made the active and inactive calls. Calls follow the shape of the full dose curve. % is scaled to controls: 0 for no effect and ±100 for the full control effect."}
{"molecular_target": "Acetylcholinesterase (Homo sapiens) (UniProt P22303)", "sequence (P22303 whole entry, looked up)": "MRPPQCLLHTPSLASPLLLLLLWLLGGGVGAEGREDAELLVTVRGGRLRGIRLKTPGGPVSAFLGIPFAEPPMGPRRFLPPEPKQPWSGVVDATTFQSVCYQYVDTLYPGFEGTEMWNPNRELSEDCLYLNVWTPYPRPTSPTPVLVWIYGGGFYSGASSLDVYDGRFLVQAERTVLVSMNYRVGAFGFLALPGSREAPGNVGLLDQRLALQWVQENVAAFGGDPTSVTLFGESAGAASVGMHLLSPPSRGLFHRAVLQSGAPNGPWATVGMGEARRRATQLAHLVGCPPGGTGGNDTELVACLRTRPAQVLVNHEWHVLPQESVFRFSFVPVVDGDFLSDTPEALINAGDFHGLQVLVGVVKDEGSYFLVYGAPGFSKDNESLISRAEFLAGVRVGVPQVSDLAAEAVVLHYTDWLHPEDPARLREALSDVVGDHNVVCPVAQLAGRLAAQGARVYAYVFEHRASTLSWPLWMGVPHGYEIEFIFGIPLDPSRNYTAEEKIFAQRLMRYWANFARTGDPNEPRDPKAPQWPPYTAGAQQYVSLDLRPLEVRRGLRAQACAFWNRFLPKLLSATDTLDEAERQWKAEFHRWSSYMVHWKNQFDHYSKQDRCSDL", "assay": "Acetylcholinesterase (AChE) small molecule antagonists: fluorescence cell-based qHTS assay (AID 1347398); also: nearly all actives have a fitted effect of over 50% in size", "details": "SH-SY5Y cells; Potency: AChE activity; outcome: AChE activity; series mostly up to 115 µM; activity change, negative = inhibition: at the top concentration", "how_it_was_run": "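Human SH-SY5Y cells were plated overnight at 37 C, exposed to compound for 30 min at 37 C, 5% CO2, then given acetylthiocholine plus Thiolite Green for 40 min at room temperature; thiocholine fluorescence (Ex/Em 490/520 nm) reports endogenous AChE activity.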"}
{"smiles": "CC(C)=CCOc1ccc(/C=C/C(=O)c2ccc(OCC=C(C)C)cc2OCC(=O)O)cc1", "activity change, negative = inhibition": "5.1% [at 53.7 µM] (inactive)"}
{"smiles": "CC(C(=O)O)c1ccc(CC2CCCC2=O)cc1", "note": "(stereo not given)", "activity change, negative = inhibition": "1.2% [at 53.7 µM] (inactive)"}
{"smiles": "CCCCOC(=O)C(C)CC", "note": "(stereo not given)", "activity change, negative = inhibition": "0.072% (inactive)"}
{"smiles": "COC(=O)c1cc(S(N)(=O)=O)ccc1OC", "activity change, negative = inhibition": "0.732% [at 53.7 µM] (inactive)"}
{"smiles": "CC(=O)c1ccc2c(c1)Cc1ccccc1-2", "activity change, negative = inhibition": "0.142% (inactive)"}
{"smiles": "O=S(O)(O)=S", "activity change, negative = inhibition": "2.89% [at 10.5 µM] (inactive)"}
{"smiles": "CC(NC(CCc1ccccc1)C(=O)O)C(=O)N1C(=O)N(C)CC1C(=O)O", "note": "(stereo not given)", "activity change, negative = inhibition": "0.137% [at 53.7 µM] (inactive)"}
{"smiles": "CCOC(=O)C(C)(C)C", "activity change, negative = inhibition": "-1.08% (inactive)"}
{"smiles": "O=C1N(c2ccccc2)c2ccccc2C1(Cc1ccncc1)Cc1ccncc1", "activity change, negative = inhibition": "6.35% [at 53.7 µM] (inactive)"}
{"smiles": "C/C=C(\\C)C(=O)OCC/C=C\\CC", "activity change, negative = inhibition": "0.633% (inactive)"}
{"smiles": "CNCCS(=O)(=O)O", "activity change, negative = inhibition": "0.689% (inactive)"}
{"smiles": "Nc1nc(-c2ccccc2)c(Br)c(=O)[nH]1", "activity change, negative = inhibition": "9.34% [at 53.7 µM] (inactive)"}
{"smiles": "CC(C)CCCC(C)CCO", "note": "(stereo not given)", "activity change, negative = inhibition": "2.49% (inactive)"}
{"smiles": "CCOC(=O)c1ccccc1", "activity change, negative = inhibition": "2.28% (inactive)"}
{"smiles": "CCOC(=N)CC(=O)OCC", "activity change, negative = inhibition": "2.22% (inactive)"}
{"smiles": "CCC[C@@H]1C[C@@H](C(=O)N[C@@H]([C@H]2O[C@H](SC)[C@H](O)[C@@H](O)[C@H]2O)[C@@H](C)O)N(C)C1", "activity change, negative = inhibition": "5.91% [at 53.7 µM] (inactive)"}
{"smiles": "CN1CCN(C(=O)C2CCCCC2)CC1", "activity change, negative = inhibition": "4.51% [at 53.7 µM] (inactive)"}
{"smiles": "CCOC(=O)Nc1ccc2c(c1)N(C(=O)CCN1CCOCC1)c1ccccc1S2", "activity change, negative = inhibition": "3.89% [at 53.7 µM] (inactive)"}
{"smiles": "CCOCCOC(=O)/C=C/c1ccc(OC)cc1", "activity change, negative = inhibition": "-6.06% [at 53.7 µM] (inactive)"}
{"smiles": "Nc1ccc(NC(=O)c2ccc(N)cc2)cc1", "activity change, negative = inhibition": "-13.1% (inactive)"}
{"smiles": "Nc1ccc(C(=O)OCC(O)CO)cc1", "note": "(stereo not given)", "activity change, negative = inhibition": "-2.32% [at 53.7 µM] (inactive)"}
{"smiles": "CC(C)(C)C1CCCCC1=O", "note": "(stereo not given)", "activity change, negative = inhibition": "2.9% (inactive)"}
{"smiles": "CCCCCCNC(=O)n1cc(F)c(=O)[nH]c1=O", "activity change, negative = inhibition": "-12.4% [at 53.7 µM] (inactive)"}
{"smiles": "C1=CCC(c2ccccc2)CC1", "note": "(stereo not given)", "activity change, negative = inhibition": "2.55% (inactive)"}
{"smiles": "Cn1c(=O)c2c(ncn2CC(O)CO)n(C)c1=O", "note": "(stereo not given)", "activity change, negative = inhibition": "-3.7% [at 53.7 µM] (inactive)"}
{"smiles": "CCC1(C)NC(=O)NC1=O", "note": "(stereo not given)", "activity change, negative = inhibition": "-0.335% (inactive)"}
{"smiles": "CCOC(=S)SSC(=S)OCC", "activity change, negative = inhibition": "1.39% (inactive)"}
{"smiles": "C=COCCCC", "activity change, negative = inhibition": "14.1% (inactive)"}
{"smiles": "NNc1nc(-c2ccc(N)cc2)cs1", "activity change, negative = inhibition": "-4.74% (inactive)"}
{"smiles": "CC1=CC(=O)CC(C)(C)C1=O", "activity change, negative = inhibition": "-13.9% (inactive)"}
{"smiles": "O=S(=O)(O)c1ccccc1O", "activity change, negative = inhibition": "0.629% (inactive)"}
{"smiles": "CC(N=C(NC#N)Nc1ccncc1)C(C)(C)C", "note": "(stereo not given)", "activity change, negative = inhibition": "-24.4% [at 53.7 µM] (inactive)"}
{"smiles": "CCN(CC)CC(=O)OCC(=O)[C@@]1(O)CC[C@H]2[C@@H]3CCC4=CC(=O)CC[C@]4(C)[C@H]3[C@@H](O)C[C@@]21C", "activity change, negative = inhibition": "-2.08% [at 53.7 µM] (inactive)"}
{"smiles": "COc1cc(NS(=O)(=O)c2ccc(N)cc2)nc(C)n1", "activity change, negative = inhibition": "4.31% [at 53.7 µM] (inactive)"}
{"smiles": "CCOc1ccc2[nH]cc(C(=O)NCc3ccccc3)c(=O)c2n1", "activity change, negative = inhibition": "0.253% (inactive)"}
{"smiles": "CC1(C)CC(N)CC(C)(C)N1", "activity change, negative = inhibition": "0.516% (inactive)"}
{"smiles": "O=C1c2ccccc2C(=O)c2cc(Cl)ccc21", "activity change, negative = inhibition": "0% [at 10.5 µM] (inactive)"}
{"smiles": "COC(=O)CC#N", "activity change, negative = inhibition": "5.09% (inactive)"}
{"smiles": "CC(C)(O)c1ccccc1", "activity change, negative = inhibition": "1.29% (inactive)"}
{"smiles": "CCC(Cl)C(Cl)C(Cl)CC(Cl)C(Cl)C(C)Cl", "note": "(stereo not given)", "activity change, negative = inhibition": "-2.53% (inactive)"}
{"molecular_target": "Acetylcholinesterase (Homo sapiens) (UniProt P22303)", "assay": "Acetylcholinesterase (AChE) small molecule antagonists: enzyme-based qHTS assay with human liver microsomes (AID 1347399); also: nearly all actives have a fitted effect of over 60% in size", "details": "Potency: qHTS inhibition; outcome: qHTS inhibition; series mostly up to 115 µM; activity change, negative = inhibition: at the top concentration", "how_it_was_run": "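Recombinant human AChE (50 mU/mL in the enzyme mix) and human liver microsomes (0.25 mg/mL final) were preincubated with compound and NADPH (0.25 mg/mL final) for 30 min at 37 C. Acetylthiocholine/DTNB was then added; thiocholine was read colorimetrically after 10 min at room temperature.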"}
{"smiles": "CC(C)=CCOc1ccc(/C=C/C(=O)c2ccc(OCC=C(C)C)cc2OCC(=O)O)cc1", "activity change, negative = inhibition": "27.2% [at 53 µM] (inactive)"}
{"smiles": "CC(C(=O)O)c1ccc(CC2CCCC2=O)cc1", "note": "(stereo not given)", "activity change, negative = inhibition": "1.01% [at 53 µM] (inactive)"}
{"smiles": "CCCCOC(=O)C(C)CC", "note": "(stereo not given)", "activity change, negative = inhibition": "-2.22% (inactive)"}
{"smiles": "COC(=O)c1cc(S(N)(=O)=O)ccc1OC", "activity change, negative = inhibition": "-0.773% [at 53 µM] (inactive)"}
{"smiles": "CC(=O)c1ccc2c(c1)Cc1ccccc1-2", "activity change, negative = inhibition": "0.316% (inactive)"}
{"smiles": "O=S(O)(O)=S", "activity change, negative = inhibition": "0.162% [at 10.5 µM] (inactive)"}
{"smiles": "CC(NC(CCc1ccccc1)C(=O)O)C(=O)N1C(=O)N(C)CC1C(=O)O", "note": "(stereo not given)", "activity change, negative = inhibition": "0.923% [at 53 µM] (inactive)"}
{"smiles": "CCOC(=O)C(C)(C)C", "activity change, negative = inhibition": "-1.61% (inactive)"}
{"smiles": "O=C1N(c2ccccc2)c2ccccc2C1(Cc1ccncc1)Cc1ccncc1", "activity change, negative = inhibition": "0.0461% [at 53 µM] (inactive)"}
{"smiles": "C/C=C(\\C)C(=O)OCC/C=C\\CC", "activity change, negative = inhibition": "-0.298% (inactive)"}
{"smiles": "CNCCS(=O)(=O)O", "activity change, negative = inhibition": "0.167% (inactive)"}
{"smiles": "Nc1nc(-c2ccccc2)c(Br)c(=O)[nH]1", "activity change, negative = inhibition": "-0.333% [at 53 µM] (inactive)"}
{"smiles": "CC(C)CCCC(C)CCO", "note": "(stereo not given)", "activity change, negative = inhibition": "0% (inactive)"}
{"smiles": "CCOC(=O)c1ccccc1", "activity change, negative = inhibition": "0.0673% (inactive)"}
{"smiles": "CCOC(=N)CC(=O)OCC", "activity change, negative = inhibition": "-3.67% (inactive)"}
{"smiles": "CCC[C@@H]1C[C@@H](C(=O)N[C@@H]([C@H]2O[C@H](SC)[C@H](O)[C@@H](O)[C@H]2O)[C@@H](C)O)N(C)C1", "activity change, negative = inhibition": "0.168% [at 53 µM] (inactive)"}
{"smiles": "CN1CCN(C(=O)C2CCCCC2)CC1", "activity change, negative = inhibition": "-2.51% [at 53 µM] (inactive)"}
{"smiles": "CCOC(=O)Nc1ccc2c(c1)N(C(=O)CCN1CCOCC1)c1ccccc1S2", "activity change, negative = inhibition": "2.39% [at 53 µM] (inactive)"}
{"smiles": "CCOCCOC(=O)/C=C/c1ccc(OC)cc1", "activity change, negative = inhibition": "1.54% [at 53 µM] (inactive)"}
{"smiles": "Nc1ccc(NC(=O)c2ccc(N)cc2)cc1", "activity change, negative = inhibition": "-0.302% (inactive)"}
{"smiles": "Nc1ccc(C(=O)OCC(O)CO)cc1", "note": "(stereo not given)", "activity change, negative = inhibition": "0.719% [at 53 µM] (inactive)"}
{"smiles": "CC(C)(C)C1CCCCC1=O", "note": "(stereo not given)", "activity change, negative = inhibition": "0.152% (inactive)"}
{"smiles": "CCCCCCNC(=O)n1cc(F)c(=O)[nH]c1=O", "activity change, negative = inhibition": "-0.161% [at 53 µM] (inactive)"}
{"smiles": "C1=CCC(c2ccccc2)CC1", "note": "(stereo not given)", "activity change, negative = inhibition": "-2.17% (inactive)"}
{"smiles": "Cn1c(=O)c2c(ncn2CC(O)CO)n(C)c1=O", "note": "(stereo not given)", "activity change, negative = inhibition": "2.69% [at 53 µM] (inactive)"}
{"smiles": "CCC1(C)NC(=O)NC1=O", "note": "(stereo not given)", "activity change, negative = inhibition": "0.917% (inactive)"}
{"smiles": "CCOC(=S)SSC(=S)OCC", "activity change, negative = inhibition": "-0.789% (inactive)"}
{"smiles": "C=COCCCC", "activity change, negative = inhibition": "0.972% (inactive)"}
{"smiles": "NNc1nc(-c2ccc(N)cc2)cs1", "activity change, negative = inhibition": "1.6% (inactive)"}
{"smiles": "CC1=CC(=O)CC(C)(C)C1=O", "activity change, negative = inhibition": "-0.171% (inactive)"}
{"smiles": "O=S(=O)(O)c1ccccc1O", "activity change, negative = inhibition": "0.446% (inactive)"}
{"smiles": "CC(N=C(NC#N)Nc1ccncc1)C(C)(C)C", "note": "(stereo not given)", "activity change, negative = inhibition": "-1.24% [at 53 µM] (inactive)"}
{"smiles": "CCN(CC)CC(=O)OCC(=O)[C@@]1(O)CC[C@H]2[C@@H]3CCC4=CC(=O)CC[C@]4(C)[C@H]3[C@@H](O)C[C@@]21C", "activity change, negative = inhibition": "0.504% [at 53 µM] (inactive)"}
{"smiles": "COc1cc(NS(=O)(=O)c2ccc(N)cc2)nc(C)n1", "activity change, negative = inhibition": "-0.672% [at 53 µM] (inactive)"}
{"smiles": "CCOc1ccc2[nH]cc(C(=O)NCc3ccccc3)c(=O)c2n1", "activity change, negative = inhibition": "1.16% (inactive)"}
{"smiles": "CC1(C)CC(N)CC(C)(C)N1", "activity change, negative = inhibition": "0.917% (inactive)"}
{"smiles": "O=C1c2ccccc2C(=O)c2cc(Cl)ccc21", "activity change, negative = inhibition": "0.0166% [at 10.5 µM] (inactive)"}
{"smiles": "COC(=O)CC#N", "activity change, negative = inhibition": "0.836% (inactive)"}
{"smiles": "CC(C)(O)c1ccccc1", "activity change, negative = inhibition": "-1.82% (inactive)"}
{"smiles": "CCC(Cl)C(Cl)C(Cl)CC(Cl)C(Cl)C(C)Cl", "note": "(stereo not given)", "activity change, negative = inhibition": "0.676% (inactive)"}
